Assay results taken from PubChem BioAssay AID651812 (National Center for Advancing Translational Sciences (NCATS), 2012).
The campaign covered roughly 2,100 compounds. About 650 (31%) were called active. About 16% were inconclusive and are not listed. Calls follow the shape of the dose curve; as a rule, active = well fitted inhibition curve with a large enough effect; inconclusive = small, poorly fitted or top-dose-only effect; inactive = flat fitted curve, though single readings scatter. The list shows a part of the results. A call without a number means that no potency is given here.

Experiment: qHTS for inhibitors of Vif-A3G interactions: Cherry picks; also: nearly all actives have a fitted effect of over 80% in size
Settings: HeLa A3G-eYFP + Vif (tagged APOBEC3G with the HIV-1 protein that degrades it), 24 h; Potency: eYFP fluorescence increase; series mostly up to 36.9 µM
Source text: The recent discovery and characterization of host restriction factors, which provide a potent defense to invading retroviruses, has provided new targets for antiviral drug development. APOBEC3G (A3G) and APOBEC3F (A3F) are potent cytidine deaminases that block HIV-1 replication; HIV-1 expresses the Vif protein, which counteracts A3G and A3F by binding to them and inducing their proteasomal degradation. The Vif-A3G and Vif-A3F interactions provide two potential targets for development of small molecules which can interfere with the ability of Vif to degrade A3G or A3F. […] To identify inhibitors that can interfere with Vif mediated degradation of A3G and A3F, we have developed Hela cell lines that stably express A3G or A3F tagged with eYFP at the C-terminal end (A3G-eYFP or A3F-eYFP, respectively) and Vif. In the absence of an inhibitor, Vif induces degradation of A3G-eYFP and A3F-eYFP, and the cells are not fluorescent. In the presence of an inhibitor, it is expected that Vif will be unable to degrade A3G-eYFP and/or A3F-eYFP, resulting in an increase in yellow fluorescence. In this assay, Vif A3G was screened against the cherry picks ordered from the MLSMR. NIH Chemical Genomics Center [NCGC] NIH Molecular Libraries Probe Centers Network [MLPCN] MLPCN Grant: MH093245 Assay Submitter (PI): Vinay Pathak, National Cancer Institute
A3G-Vif cells were harvested from T225 flask and resuspended in phenol free OPTI-MEM medium with 5% FBS. Then 5 uL of 140,000 cells/mL resuspended cells was dispensed into each well of low base Aurora COC 1,536-well plates (black walled, clear bottom) using a Multidrop Combi dispenser. After overnight culture at 37 deg C with 5% CO2, a total of 23 nL of compounds at 5 selected concentrations from the NPC or positive control (2 mM stock of MG132) in DMSO was transferred to each well of the assay plate using a pintool (Kalypsys, San Diego, CA), and the plates were further incubated at 37 deg C with 5% CO2 for 24 hours. After that, the plates were measured on Acumen Explorer (TTP Lab Tech). The fluorescence was detected by 488 nm/Ex and […].
Potency is read from the fitted curve at half-maximal effect.

Compound	Potency
O=C(N/N=C/c1ccc(Cl)cc1)c1cc(-c2cccnc2)nc2ccccc12	inactive
CCOc1cc(C#N)c(NC(=O)c2cccnc2)cc1OCC	inactive
CC1(C)CC(=O)C(C=Nc2cc(C(=O)c3ccccc3)ccc2N)=C(O)C1	20.6 µM (active)
CC(C)(C)C(=O)c1sc2nc(-c3cccs3)cc(C(F)(F)F)c2c1N	1.3 µM (active)
COc1cc(C2Nc3ccc4ncccc4c3C3=C2C(=O)CCC3)cc(OC)c1O (stereo unspecified)	inactive
CCN(CC)c1nc(C)c(C(=S)Nc2cc([N+](=O)[O-])ccc2Cl)s1	inactive
O=C(Cn1nc2c(cc1=O)CCCC2)NCc1ccc(Cl)cc1	inactive
Cc1ccc2nc(-c3ccccn3)c(Nc3ccccc3C)n2c1	inactive
COc1cc(OC)cc(C(=O)N/N=C/c2ccc(OC)c(COc3ccc4ccccc4c3)c2)c1	inactive
N#CC1CC(c2ccccc2)Nc2cc(Cl)ccc2N1 (stereo unspecified)	inactive
Cc1cc(C)cc(NC(=O)Cn2cc(C(=O)C3CCCCC3)c3ccccc32)c1	20.6 µM (active)
COc1ccc(-c2nnc(SCC(=O)NCc3ccccc3)nc2-c2ccc(OC)c(OC)c2)cc1OC	inactive
COc1ccccc1N1N=C(c2ccc([N+](=O)[O-])cc2)CC1c1ccccc1 (stereo unspecified)	1.4 µM (active)
Cc1ccc(/C=N/NC(=O)c2ccc3ccccc3c2)s1	inactive
Nc1c(C(=O)N/N=C/c2ccc(F)cc2)oc2nc(-c3ccccc3)cc(-c3ccco3)c12	12.5 µM (active)
C=C(/C=C/c1ccc(N(C)C)cc1)c1nc2ccccc2s1	18.4 µM (active)
COc1ccc(OC)c(NC(=O)Cn2c(=O)n(-c3ccc(Cl)cc3)c(=O)c3c(C)c(C)sc32)c1	14.6 µM (active)
CCOc1ccccc1N1CC(c2nc3ccccc3n2Cc2c(C)cc(C)cc2C)CC1=O (stereo unspecified)	inactive
Cc1nc2c3ccccc3n(Cc3ccccc3F)c2s1	inactive
Cc1ccc(C(=O)c2cc([N+](=O)[O-])ccc2N2CCN(C)CC2)cc1	inactive
CC(=O)N1CCc2nc3sc(C(=O)c4ccc(F)cc4)c(N)c3c(C(F)(F)F)c2C1	18.4 µM (active)
CNC(=S)N/N=C/c1ccc(N2CCOCC2)s1	inactive
COc1ccc(C(=O)c2sc3nc(C)cc(-c4cccs4)c3c2N)cc1	18.4 µM (active)
Cc1c(/C=N\NC(=O)c2cc3ccccc3o2)c2ccccc2n1C	inactive
COC(=O)C1=C(C)NC2=C(C(=O)CC(c3cccs3)C2)C1c1ccsc1 (stereo unspecified)	inactive
COC(=O)[C@@]1(Cc2ccccc2)[C@@H]2C(=CC(=O)[C@H]2CC(=O)C(=O)N(C)C)CN1C(=O)c1ccccc1	inactive

Compound	Potency
NC(=O)c1ccc(Cn2c(C(=O)c3cc(Cl)c(N)c(Cl)c3)c3ccccc3[n+]2[O-])cc1	inactive
N#C/C(=C\c1cccc(O)c1)c1nc2ccccc2o1	3.14 µM (active)
Cc1ccc(-c2cc(-c3ccco3)c3c(N)c(C(=O)NN)oc3n2)cc1	20.6 µM (active)
CCOc1cc(/C=C(\C#N)c2nc(-c3cccs3)c(NC(C)=O)s2)ccc1O	23.1 µM (active)
CCN1/C(=C/C=C2/SC(=Nc3cccc4ncccc34)N(C)C2=O)Sc2ccccc21	16.4 µM (active)
CCC(=C/c1sc2ccc3ccccc3c2[n+]1C)/C=C1\Sc2ccc3ccccc3c2N1C	inactive
Cc1ccc(N=C2NC(=O)/C(=C/c3cn(C)c4ccccc34)S2)cc1C	17.7 µM (active)
CCN(CC)c1ccc(/C=C/c2cc(-c3ccccc3)c3ccccc3n2)cc1	11.2 µM (active)
Cc1cccc2cc3c(N)c(C(=O)Nc4ccc(N5CCOCC5)cc4)sc3nc12	14 µM (active)
c1ccc(N=Nc2ccc3cccccc2-3)cc1	inactive
O=C1c2ccccc2C(=O)c2cc(N3CCCCC3)ccc21	7.9 µM (active)
Cc1coc(NC(=O)CSc2nc(-c3ccncc3)cc(C(F)(F)F)c2C#N)n1	14.6 µM (active)
Cc1nnc(NC(=O)c2sc3nc(-c4cccs4)cc(C(F)(F)F)c3c2N)s1	9.2 µM (active)
COc1ccc(NC(=O)c2cccc3ccccc23)cc1	inactive
COc1cc2ccccc2cc1C(=O)N/N=C/c1cccs1	inactive
O=C(NC(=S)Nc1ccc(N2CCCCC2)c(Cl)c1)c1ccc2c(c1)OCCO2	inactive
O=[N+]([O-])c1ccc(/C=N/Nc2ccc3ccccc3c2)o1	4.44 µM (active)
N#C/C(=C/c1cccs1)c1ccccn1	14 µM (active)
Nc1c(C(=O)c2ccc(Cl)cc2)sc2nc3c(cc12)CCC3	18.4 µM (active)
CCN(CC)c1ccc2c(c1)oc(=O)c1c(Cl)cc(=O)oc12	23.1 µM (active)
COc1ccc(OC)c(/C=C/c2nc3ccccc3[nH]c2=O)c1	18.4 µM (active)
CCOc1cc(/C=C2/SC(=S)N(CC3CCCO3)C2=O)ccc1O (stereo unspecified)	20.6 µM (active)
O=C(NCc1ccccc1)c1cccc2c1C(=O)c1ccc(/C=C/c3ccccc3)cc1S2(=O)=O	18.4 µM (active)
CN(C)CCN(C(=O)/C=C/c1cccs1)c1nc2c(F)cc(F)cc2s1	inactive
COc1cc(C2Sc3ccccc3NC3=C2C(=O)OC3)cc(OC)c1OC (stereo unspecified)	inactive
CSc1nc(N)c(C#N)c(-c2ccccc2Cl)c1C#N	inactive

Compound	Potency
CC1Cc2cc(S(=O)(=O)CCC(=O)NCc3ccc(Cl)cc3)ccc2N1C(=O)C1CC1 (stereo unspecified)	inactive
CCn1c(SCC(=O)N/N=C/c2ccc(C)s2)nc2ccccc21	inactive
O=C(N=c1ccn(-c2nc3ccccc3nc2NS(=O)(=O)c2ccc(Cl)cc2)cc1)c1cccs1	16.4 µM (active)
COc1ccc(OC)c(NCc2cccn2-c2nnc(N3CCC(C)CC3)s2)c1	inactive
COc1cccc(C(=O)Nc2sc3c(c2C#N)CCN(C(C)=O)C3)c1	inactive
COc1cccc(C(=O)N/N=C/C(Br)=C/c2ccccc2)c1	inactive
COc1ccc(-c2cc(-c3cccs3)nc3sc(C#N)c(N)c23)cc1	16.4 µM (active)
C=CCN1C(=O)C2(NNc3ccccc3O2)c2ccccc21 (stereo unspecified)	12.5 µM (active)
COc1ccc(N=Cc2c(O)n(-c3cccc(C)n3)c(=O)c3ccccc23)c(OC)c1	13 µM (active)
CC(=O)c1cccc(-c2ccnc3c2CC(C(=O)Nc2ccc4c(c2)OCO4)O3)c1 (stereo unspecified)	inactive
Cc1ccc(NC(=O)Cc2ccc(-n3cccc3)cc2)c(C)c1	inactive
COc1ccc(C(=O)/C=C/Nc2ccc([N+](=O)[O-])cc2C)c(OC)c1	11.6 µM (active)
Cc1ccc(NC(=O)/C=C/c2ccc([N+](=O)[O-])s2)c(C)c1	5.8 µM (active)
Cc1cccc(CSc2cccc3cccnc23)c1	inactive
Cc1ccc(-c2cn3nc(-c4ccccc4)c(-c4ccccc4)nc3n2)cc1	20.6 µM (active)
CCOC(=O)c1sc2cc([N+](=O)[O-])cc(SCC(C)C)c2c1N	2.91 µM (active)
S=c1[nH]cnc2sc(-c3ccccc3)cc12	inactive
O=C(NCCc1ccccc1Cl)c1ccc(Cn2c(=O)c3cccn3c3cccnc32)cc1	18.4 µM (active)
Cc1ccc(Nc2nc(-c3cccnc3)nc3ccccc23)cc1	inactive
Nc1nc2n[nH]nc2c(=O)[nH]1	inactive
COc1ccc(NC(=O)C2(C)Cc3c(-c4cccc(NC(C)=O)c4)ccnc3O2)cn1 (stereo unspecified)	inactive
Cc1cc(-c2ccccc2)nc(N/N=C/c2ccccc2F)n1	inactive
CN1/C(=C\C=C(/C#N)C(=O)Nc2ccc(Cl)cc2)C(C)(C)c2ccccc21	4.98 µM (active)
ClCC1NCC(c2ccccc2Cl)c2c1[nH]c1ccccc21 (stereo unspecified)	inactive
C/C(=N/NC(N)=S)c1ccc(Br)s1	inactive
CC1C/C(=C/c2cccs2)C(=O)/C(=C/c2cccs2)C1 (stereo unspecified)	inactive

Compound	Potency
Cc1nonc1NC(=O)CSc1nc2c(C)cccc2cc1C#N	18.4 µM (active)
CCOC(=O)c1c(C)sc(-c2c(-c3ccccc3)[nH]c3[nH]c(=O)[nH]c(=O)c23)c1O	7.31 µM (active)
N#CC1=C(S)N(c2ccc(F)cc2)C2(CCCCC2)NC1=O	inactive
Cc1ccc(NC(=O)CSc2n[nH]c(-c3ccccn3)n2)cc1	inactive
Cc1ccc(CSc2nc(-c3ccc(C(C)(C)C)cc3)nc3cc(=O)[nH]n23)cc1	inactive
CC(=O)Nc1cccc(-c2ccnc3c2CC(C(=O)NCc2cccs2)O3)c1 (stereo unspecified)	inactive
Cc1cc(C)nc(Nc2n[nH]c(COc3cccc4ccccc34)n2)n1	inactive
Cc1ccc2nc(SCC(=O)Nc3ccc4sc(C)nc4c3)c(C#N)cc2c1	18.4 µM (active)
COc1ccc(S(=O)(=O)Nc2cccc(-c3ccc4nncn4n3)c2)cc1F	inactive
Cc1nc(NC(=O)/C=C/c2ccco2)sc1C	inactive
Cn1cc(/C=C/c2ccc3ccccc3n2)c2ccccc21	20.6 µM (active)
COC(=O)c1ccccc1NC(=O)C1CC(=O)N(c2ccc(OC)cc2)C1 (stereo unspecified)	inactive
CCCSc1nnc(N2C(=O)C(O)=C(C(=O)c3ccco3)C2c2ccccc2F)s1 (stereo unspecified)	inactive
CCC(=O)OCc1cnc(C)c2oc(=O)c(C(=O)Nc3ccccc3C(F)(F)F)cc12	inactive
CCOC(=O)CSc1nc2c(c(=O)[nH]1)C(C)(CC)Cc1ccccc1-2 (stereo unspecified)	inactive
COc1ccc(NC(=O)/C(C#N)=C\C=C\c2ccco2)cc1	inactive
c1ccc(-c2cnn3c(-c4ccccc4)c(-c4ccccc4)nc3n2)cc1	3.66 µM (active)
COc1ccc2ccccc2c1C1NC(=O)c2ccccc2N1 (stereo unspecified)	inactive
CCOC(=S)SCC(=O)N1CCc2cc(OC)ccc2C1C1C(=O)CCCC1=O (stereo unspecified)	inactive
N=C1S/C(=C\c2ccc(-c3cccc(Cl)c3)o2)C(=O)N1c1nccs1	20.6 µM (active)
COc1cc(-c2noc(C)c2/C=C/c2cccc([N+](=O)[O-])c2)cc(OC)c1OC	inactive
CCCOc1ccc(C(=O)Nc2cccc(NC(=O)c3ccc(Cl)cc3Cl)c2)cc1	10.3 µM (active)
CCOCCCNC(=O)/C(C#N)=C/c1ccc([N+](=O)[O-])o1	20.6 µM (active)
